The full ranking holds about 33,000 sequences; the median of “E-score (-0.5 to 0.5)” is about -0.035, and the highest 2% start at about 0.34. This is one part of a sample in which the highest values are shown more often than they occur.
Biological target: T1, Mot3 (UniProt P54785)
T1 sequence: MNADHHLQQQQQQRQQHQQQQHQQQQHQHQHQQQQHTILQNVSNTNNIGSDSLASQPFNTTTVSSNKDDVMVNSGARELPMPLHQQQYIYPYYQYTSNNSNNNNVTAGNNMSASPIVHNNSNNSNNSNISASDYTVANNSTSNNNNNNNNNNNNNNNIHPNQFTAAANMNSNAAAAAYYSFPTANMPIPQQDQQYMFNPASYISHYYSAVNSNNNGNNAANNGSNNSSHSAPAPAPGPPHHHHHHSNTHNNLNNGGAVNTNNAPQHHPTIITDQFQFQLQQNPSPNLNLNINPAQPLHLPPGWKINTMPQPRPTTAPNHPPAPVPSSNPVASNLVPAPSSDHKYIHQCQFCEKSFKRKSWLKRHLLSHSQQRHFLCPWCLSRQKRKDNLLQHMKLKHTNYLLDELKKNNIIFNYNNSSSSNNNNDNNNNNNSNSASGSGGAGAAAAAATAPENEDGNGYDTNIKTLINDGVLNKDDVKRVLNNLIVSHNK
Test: PBM E-score (8-mer binding enrichment) (E-score (-0.5 to 0.5)); higher = stronger / more preferred TF binding
Settings: protein concentration: 200 nM; construct: GST-full length
Protocol: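 Universal 'all 10-mer' protein binding microarrays (Agilent AMADID 015681) probed with GST-tagged S. cerevisiae TFs (full-length or DBD) made by in vitro transcription/translation (PURExpress), about 100-200 nM. Bound TF was detected with fluorescent anti-GST. Each ungapped 8-mer (which stands for itself and its reverse complement) is scored by the PBM enrichment score (E-score), a modified Wilcoxon-Mann-Whitney statistic from -0.5 to +0.5, computed with the Universal PBM Analysis Suite. Scale: above 0.35 generally sequence-specific binding.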

Sequence	PBM E-score
CGGTTTAC	0.134
CATGTACA	0.387
AACTAAGA	0.0799
GGCGTTAA	0.149
GACAGCCA	-0.186
AGGTTGTC	-0.0425
CTGTGTTA	0.334
CTTGTTAA	0.355
ATTACTCA	0.165
CTTCAAGC	-0.0397
AGTAAAAA	0.16
CCGACCAC	-0.189
GGGAAGCA	-0.178
GCCCAACA	0.146
CCGTGTGA	0.277
CTTAAGGC	0.314
TAGTAATA	0.182
CTCGAGAG	-0.177
AAGGCAGT	-0.0323
CGTAATAA	0.288
ACCCGTCA	-0.239
GTTGTAAA	0.31
ACTTGTTC	0.162
ATGGAAGC	-0.191
CTTACAAA	0.15
CCTCGTAG	0.0397

Sequence	PBM E-score
GCCGTGTA	0.349
CGCGTGCA	0.0183
GACGGTTA	-0.0411
GGTAGAGA	-0.198
TCTATAGA	-0.152
CGGGGGGC	-0.295
GTAGGAGA	-0.184
AACACGAG	0.288
CATATGTA	0.318
GGATGAAC	-0.105
CTTTTCCC	-0.0316
AAAGTCGG	-0.0308
GGCCTGTA	0.148
ACAATTCC	-0.0244
ATCAGGAC	-0.157
GCTGTCGA	-0.12
AGGGGTGG	-0.248
ACAACCAA	0.00653
ACAGGAAG	0.0333
GCAGGAAA	0.451
CTAGGCCC	-0.21
CAACCAGA	0.0325
GGACAAAC	0.0402
ATTTACTC	0.159
CCAGGCGC	-0.00734
ATTTCCAA	0.0549

Sequence	PBM E-score
ATTCCAGC	-0.168
CATGTAGA	0.39
CTAGAACC	-0.0352
CAAATCAG	-0.048
CGCACCTC	-0.0771
GTCGTGTA	0.376
AATCAAGC	-0.177
ATGTAGAA	0.359
AGCCAAGG	-0.106
CAAGGCAA	0.479
AGATAGCG	-0.0829
ATACACGG	0.375
CCCCCGCA	-0.214
CGTGTATA	0.4
TCTAGGCA	0.458
ATGTAGGC	0.361
AACATGCA	0.324
CTCTACAC	0.223
ATCATCTG	-0.0881
ATTACAGA	0.24
AAATGTTA	0.288
TACTGAAA	0.037
AAGCAGAC	-0.0963
ACGCTCCC	-0.0438
ATATGTGA	0.197
ATGTAAGC	0.267

Sequence	PBM E-score
CCGGTCAG	-0.335
GCCAGGCC	-0.25
ACACGATC	0.347
GCAGGTAA	0.385
TCAAGGAA	0.363
CATTACAG	0.287
CATTGTGA	-0.0102
AACCATCT	-0.143
ACGTTAAA	0.3
CGTGTGCC	0.23
GCCCGATA	-0.181
AGTTTACG	0.188
CCGTGTCG	0.126
CGGCTTCA	-0.131
AGGCAAGG	0.483
ATACATAA	0.308
ACACAGGA	0.295
GGGGTAGA	-0.0141
ACCTTAAA	-0.092
ACGTGCCA	0.00099
AATTTCCC	-0.164
AGGCAAGA	0.477
TCAGACCA	-0.201
AGCCTGTA	0.342
CGTGTAAC	0.351
GAAAGGAC	-0.118

Sequence	PBM E-score
CGTATTTC	0.215
CCAACTAA	0.0699
GGTCCTTA	-0.152
GTACATGA	0.328
AATAGGTA	0.38
ATGTGTAA	0.352
AGTGTGCG	-0.149
ACGGAAAC	-0.122
ATTACGTC	0.269
AGGTTGGA	-0.173
GGTTTACA	0.333
AACAGGAG	0.0835
ATCGTGTA	0.39
GTTACACA	0.357
TCTACTAA	0.0381
CCTCTTCA	-0.171
AGAAGGAT	0.0925
TCAGGAGA	-0.0813
AGTCAGTG	-0.157
AACTTCGC	-0.0198
GCTGTATA	0.145
ACCTCAGC	-0.124
CTTCCTGA	-0.0128
CGCGTAAA	0.392
CCCACAGA	-0.053
ACAACTAA	0.183

Sequence	PBM E-score
AAGCGCAG	-0.124
CTGTTTAC	0.28
TAAATGTA	0.346
GATTTCGC	0.167
GAGGCAAA	0.328
GTCGTGCA	0.0491
CTTAGGCA	0.444
GCGGACAC	-0.3
ATGCCCAA	-0.0977
CACTGTCC	-0.196
CTTGTAAA	0.378
CACAGCTC	0.0935
CGGCACCC	-0.126
AAACATGC	0.288
ACAGTCAT	-0.0548
CAACAGTG	-0.0633
CAAAGCCC	-0.0136
AGTGTAGA	0.151
CCAAAGGC	0.145
ATCCATAG	-0.206
ATGTAAAG	0.411
ATAGCACG	-0.00445
ATCCATCA	-0.0789
GGGCTAAA	-0.189
CGCCTGAA	0.297
CCCAGGAG	-0.207

Sequence	PBM E-score
CCTAGGAA	0.018
AAACGCAC	0.0986
CGCCTACA	0.224
AGAAGGAA	0.382
GGTGGTGA	-0.179
GCATGTTA	0.385
ACGTTCTG	-0.0537
CCTTGTAA	0.392
CCGTTCTA	0.17
CGCTGTGC	-0.0145
ACCTGCGA	0.0659
GAAGATAC	-0.078
ATGTGCTG	0.147
ACCGGTAT	-0.135
GGATGCGA	-0.246
GGAAGGTA	0.251
AGCGTGTA	0.406
CGGCCTGC	-0.212
AGACGATC	-0.288
CCGCCTTC	-0.226
CGGTAATC	-0.149
ATGTAAGA	0.309
ACTAGGGG	-0.223
AACCTGCA	0.0857
ACGTGTCA	0.342
CTAAGGAG	-0.254

Sequence	PBM E-score
TATGTACA	0.353
CATTCTCA	0.0726
GAAGGAGC	-0.251
ACCTCGCA	-0.0135
GTACATAA	0.306
ATGTACAT	0.378
AACACGGA	0.252
ATTGTGTG	0.0589
GGATGTAA	0.295
AACTTCCT	0.15
CGTGTAAG	0.38
TAGGGGGA	-0.264
CTATGTAA	0.41
ACATGTGA	0.225
CCATGTAA	0.411
ACTCGAAT	0.00379
GGATTAGA	-0.13
AGTGTCAA	-0.0255
AGCCTTAA	0.158
CAGGGACG	0.0493
AAGGGTAT	-0.018
CTTCCTGC	-0.0264
AAGTTCCC	-0.309
GTAGGCTA	0.226
ACTTGCCG	-0.189
ATAAAGCA	-0.12

Sequence	PBM E-score
ATAGGTGG	0.0389
GGTGTTTA	0.0636
CGGTACCG	-0.156
ACTGAGGC	-0.119
CCTAGGCG	-0.157
AAATGCAC	0.0764
AGAGGCAG	-0.133
ACGCGGAG	0.105
CCGAATTC	-0.242
AGCCAACG	0.0732
ACCATGTG	0.0765
ACACATGG	0.144
GGAAGGCC	-0.214
GTTAGCCA	-0.136
ACGGTGCA	0.184
ACCGAGGA	-0.111
ACGCACTG	0.00111
ACAACGGC	-0.0371
AGAACTAT	-0.0425
AAGACGCA	-0.0452
CGGTACCC	-0.277
CTCCCTTA	-0.018
ACAGACGT	0.119
AAATGCCA	-0.105
TCAGGTAA	0.324
GGAAGGAA	0.384

Sequence	PBM E-score
AGCGTAAA	0.12
GTGCATAA	0.084
ACTGCGCA	-0.17
GGAGGCCA	-0.34
ATCCGGAG	-0.0342
GAAAGGAA	0.29
GCGACGAA	-0.154
AAACCTGG	0.0922
CTATGTAC	0.378
GGCAGGGA	-0.158
CGAGACCC	-0.0978
TGGTACAA	0.0168
CAAGGCAC	0.488
CCTAGAAA	0.0447
ACGAGAAC	0.0296
ACGGCAAG	-0.116
AACACGAC	0.344
AAGTGCTC	-0.203
TCTACCCA	-0.077
TAGGTACA	0.36
GATGGAAC	-0.0944
CAAGTTGC	0.144
CGCGTTAG	0.187
AATGTAAA	0.374
CTTGAAAG	0.0362
GCAGGTAC	0.452

Sequence	PBM E-score
CGTGTACA	0.388
AAGGTATA	0.113
TCGGTCCA	-0.0654
ATAGGAAA	0.429
ACAGTTCT	-0.132
AAGGCTAT	-0.0295
ACACGGGT	0.348
TACACACA	0.385
CGGCACTA	-0.184
ATGCAAAT	0.146
CACATGTA	0.344
CGTTAACA	0.244
CCATGTAC	0.327
AGCAGGCG	0.148
AACATGAA	0.305
AAGCACAT	0.0905
GACATGAC	0.175
CAAGGTGC	0.0747
TTCCTAAA	0.408
GGAAGGAC	-0.122
ATTACGCC	0.102
ACTTACAT	0.311
CGCCACCC	-0.0907
AGGTAATC	0.344
AGGTACCG	0.407
AGTTTTCA	-0.204

Sequence	PBM E-score
CGGTCTCC	-0.283
ATCCAGCG	-0.127
ACGAAAGG	0.153
AACAGCTC	-0.162
CTAGCAGC	-0.257
AGAAAAGC	-0.171
ACACGCGT	0.36
AACAGGAA	0.416
GCGTAATA	0.308
GTGCCTAA	0.49
CGTGTAGA	0.414
GCCGTTAC	-0.13
TATTACAA	0.297
ATAAGGCG	0.0672
AAACATGA	0.327
CGCAGGCA	0.482
CGGAGGCC	-0.224
GTGCGGTA	-0.0948
GCAAGACC	-0.0597
ATACACCA	0.129
ATCGGCGG	-0.342
CTTTCCTA	0.399
GGAGAAAA	-0.133
AACACGAT	0.349
ATGCAATG	-0.0896
GTCGCACA	-0.125

Sequence	PBM E-score
CCTGTTAA	0.297
AATACCCC	-0.248
AAGGAACA	0.453
TTAAGGAA	0.398
AGAGGCAC	0.465
ATTTACGC	0.239
CGGCACAC	-0.21
AAGGTATT	0.16
CGATTACG	0.123
GCCGTGCC	0.346
AGTGTTTA	0.126
AAAGCACT	-0.216
ACAGGAAC	0.466
AGCAGGCA	0.483
ATAGGAAC	0.456
ACAACGAT	0.155
AAGCAATC	-0.0271
ATTTCCTC	-0.0476
GCATAGGC	0.166
AAAGGCAT	0.39
CTAGATAC	-0.0863
AGATGTTG	-0.102
AACAGCCT	0.0281
CCAGGAGC	-0.247
AAGGATCA	0.0089
CAGAAAAC	0.152

Sequence	PBM E-score
GTCTGCAA	-0.0815
ACCATTAC	0.168
AACCTTCA	0.215
CTTAGAAG	-0.209
CGCAGGCG	0.17
CCAGTATA	-0.178
AATTGCGC	0.0861
CTGAACCA	0.0648
AAAGGTAG	-0.135
GTGCCCCA	-0.248
CTTGCCGA	-0.0816
AAGGTAAA	0.334
GTGGGTAA	-0.0112

Reference: the supplement of paper PMC3334620
